This is an account of results in PubChem BioAssay AID602449 (Sanford-Burnham Center for Chemical Genomics, 2012).

The campaign covered roughly 360,000 compounds. About 5,000 (1.4%) were called active. This excerpt belongs to a sample that is enriched for actives. Unmarked numbers belong to inactive results.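 How the source made its calls: active means inhibition of 50% or more, scaled per plate between neutral and stimulator controls; inactive means the rest.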

This assay in a line: mitochondrial permeability transition pore inhibitors, primary screen, biochemical, isolated mouse mitochondria, absorbance (AID 602449).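 Further: 0% = DMSO wells given calcium and 100% = 1 mM EGTA wells.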 Particulars: Ca2+ swelling absorbance, 30 min, at 10 µM, hits give high values.
What is called inhibition is the relative decrease from the control value, in per cent. For `COc1cc(OC)cc(C(=O)Nc2nnc(SCC(=O)NCC3CCCO3)s2)c1` (stereo unspecified), the inhibition is -0.7%. As for `CCOC(=O)c1ccc(NC(=O)Cn2cnc3cc(C)c(C)cc32)cc1`, the figure is 96.9% (active); as for `COC(=O)c1c(C)[nH]c(C(=O)NCCc2ccc(S(N)(=O)=O)cc2)c1C`, 0.1%; as for `Cc1c(S(=O)(=O)NC(C)c2ccccc2)c(=O)n(C)c(=O)n1C` (stereo unspecified), 1.4%. Turning to `COc1ccc(C2=NS(=O)(=O)N(C)C(C(=O)NC(C)c3ccccc3)=C2)cc1` (stereo unspecified), the inhibition was -1.4%. The value for `Cc1cccc(NC(=S)NCCc2ccc(F)cc2)c1C` was 0.7%; that for `CCC/C(C)=N\Nc1nc2c(c(=O)n(C)c(=O)n2C)n1C` was 4.6%. As for `CCN(CC)c1ccc(NC(=O)c2ccc(=O)[nH]c2)cc1S(=O)(=O)Nc1ccc(OC)cc1`, the figure is -0.4%; as for `CCN1CCN(Cc2c(O)ccc3c(=O)c(-c4ccc(OC)c(OC)c4)c(C(F)(F)F)oc23)CC1`, -2%; as for `COc1cc(C(=O)Nc2cc(C(F)(F)F)ccc2-n2cncn2)cc(OC)c1OC`, -0.1%.

Take `Cc1ccc(C(CNC(=O)Nc2ccccc2)N2CCN(C)CC2)cc1` (stereo unspecified): the inhibition was 2%. As for `Cc1cccc(NS(=O)(=O)c2cccc(C(=O)NNC(=O)c3ccccc3O)c2)c1`, the figure is 6.9%. As for `O=C(COc1ccccc1Cl)N1N=C(c2cccs2)CC1c1ccco1` (stereo unspecified), the figure is -0.8%. As for `O=C(O)/C=C/c1ccc(S(=O)(=O)N2CCCCCC2)cc1`, the figure is -1.1%; as for `Cc1ccc(NC(=O)C(=O)NCC2CCN(C(=O)c3cccc([N+](=O)[O-])c3)CC2)cc1`, -2.2%.

For the molecule `CCc1nnc(NS(=O)(=O)c2ccc(NC(=O)c3cccc(OC(F)(F)C(F)F)c3)cc2)s1`, the inhibition was 2.9%.

For the molecule `CC1C/C(=N/NC(=O)c2cccs2)CC(C)(C)C1` (stereo unspecified), the inhibition is -1%. Turning to `CCc1nn(CC(=O)N2CCN(CC)CC2)c(=O)c2cccn12`, the inhibition was -0.4%. The value for `O=C(CN1CCC(NC(=O)Nc2ccccc2)CC1)Nc1cccc([N+](=O)[O-])c1` was -0.8%; that for `CC1=CC(=C(C#N)c2nc3ccccc3s2)C=C(C)N1c1ccc(F)cc1F` was 1.2%.

Consider `CCCCNC(=S)NNC(=O)c1cc(C)on1`, for which the inhibition is -1.2%. Turning to `COc1ccc(CCNC(=O)CN2C(=O)COc3ccc(S(=O)(=O)N4CCCC4)cc32)cc1OC`, the inhibition is 0.6%.

Consider `COc1ccc(CNS(=O)(=O)c2cc(-c3cc(C)no3)ccc2C(C)C)cc1`, for which the inhibition was -0.4%.

`Cc1cccc(NS(=O)(=O)c2ccc([N+](=O)[O-])cc2)n1`: the inhibition is 0.2%. As for `CCc1nc2c(OCc3cccc(OC)c3)cccn2c1N(C)C(=O)C(C)C`, the figure is -1.6%; as for `COc1ccccc1N1CC(C(=O)Nc2nnc(SCC(=O)NC(C)C)s2)CC1=O` (stereo unspecified), 0.4%.

Consider `COC(=O)c1ccc(OCC(O)CN(CCO)CC(O)Cn2ccc3ccccc32)cc1` (stereo unspecified), for which the inhibition was 0%. As for `Cc1cc2ncn(CCCCOc3ccccc3)c2cc1C`, the figure is 77.9% (active); as for `COc1ccc(/C=C/c2nnc(NC(=O)C(C)C)s2)cc1`, 2.7%. As for `Cc1cc2nc(SCCN3CCOCC3)[nH]c2cc1C`, the figure is 0%; as for `c1csc(-c2nnc(COc3ncnc4sccc34)o2)c1`, 1.9%; as for `Cc1ccccc1C(=O)NC(=S)NC1CC1`, 1.7%. Consider `O=C(NNC(=S)NC(=O)c1cn(-c2ccccc2)nc1-c1ccccc1)c1ccncc1`, for which the inhibition is 2.2%. The value for `COc1ccc(/C=C/C(=O)Nc2ccc(C34CC5CC(CC(O)(C5)C3)C4)cc2)cc1OC` was -0.1%; that for `CCCCOC(=O)CNc1nnc(SCC(=O)OCC)[nH]c1=O` was 77.3% (active). In the case of `S=C(NCCCc1ccccc1)Nc1ccc(Br)cc1`, the inhibition is 85.9% (active). On to `COCCSc1nnc(NC(=O)c2cc(OC)c(OC)cc2[N+](=O)[O-])s1`, for which the inhibition was -2.4%. As for `Cc1cc(C)c2nc(NC(=O)C3CCCO3)sc2c1` (stereo unspecified), the figure is -9.1%; as for `COc1cc(NC(=O)Nc2ccc(C)cc2)cc([N+](=O)[O-])c1`, 104% (active). `NC(N)=N/N=C/c1ccc(Cl)c([N+](=O)[O-])c1`: the inhibition was 90.5% (active).

For `CSc1nsc(NC(=O)Nc2ccccc2)n1`, the inhibition was 85.4% (active). With `CC(NC(=S)Nc1ccc(OC(F)F)cc1)c1ccc(F)cc1` (stereo unspecified), the inhibition was 102% (active). As for `CCOC(=O)c1c(NC(=O)C(C)Sc2c[nH]c3ccccc23)sc2c1CCC2` (stereo unspecified), the figure is 3.9%; as for `CCC1CCCCN1C(=S)Nc1ccc(SC(F)F)cc1` (stereo unspecified), 34%.

As for `CN(c1ccccc1)S(=O)(=O)c1cccc(NC(=O)Cc2c(F)cccc2Cl)c1`, the inhibition was 18.1%.

For the molecule `CCN(C(=O)CSc1nnc(-c2ccc(OC(F)F)cc2)n1N)C1CCS(=O)(=O)C1` (stereo unspecified), the inhibition was -1.1%. As for `CC(C)N(Cc1ccccc1)C(=S)Nc1ccc(OC(F)F)cc1`, the figure is 5.8%; as for `Cc1ccc(NC(=O)CN(C)CC(=O)Nc2cccc(F)c2)cc1[N+](=O)[O-]`, 97.2% (active).

Regarding `CCOC(=O)N1CCC(NC(=O)C(NS(=O)(=O)c2ccc3c(c2)CCN3C(=O)CC)C(C)C)CC1` (stereo unspecified), the inhibition is -0.2%. Consider `Cc1nc2c(OCc3ccc(Cl)cc3Cl)cccn2c1N(C)CC1CC1`, for which the inhibition was 82.3% (active). As for `CCOc1cc(CNn2c(C)nnc2SCC(=O)NC(C)(C)C)ccc1OCC(=O)NC(C)(C)C`, the figure is -1.3%; as for `Cc1ccc(-c2ccc(=O)n(Cc3ccc(F)cc3Cl)n2)cc1`, 0%. As to `COc1ccc(NS(=O)(=O)c2cc(NC(=O)CC(=O)c3ccc([N+](=O)[O-])cc3)ccc2C)cc1`, the inhibition was 73% (active). The value for `CN(c1cccc(NC(=O)Nc2ccc(Cl)cc2)c1)S(C)(=O)=O` was 92.2% (active); that for `O=C(Nc1cccc(F)c1)c1coc(=O)c(Br)c1` was 92.1% (active); that for `CC(=O)NC(CC(=O)Nc1ccc(S(=O)(=O)N2CCOCC2)cc1)c1ccccc1` (stereo unspecified) was -1.9%. The value for `O=C(NCc1ccncc1)C1CCN(C(=O)c2cccc(Cl)c2)CC1` was 0.5%; that for `COc1ccc(CCC(C)N2CCc3ccccc3C2)cc1` (stereo unspecified) was -0.5%. As for `CCOc1ccc(N2C(=O)/C(=C/c3ccc(C)o3)N(C)C2=S)cc1`, the inhibition was 4.3%. As for `CCCCCOc1ccc(CSC2=NCCN2)cc1[N+](=O)[O-]`, the figure is -1.4%; as for `CCc1cc2c(N3CCN(c4nnc(CC)s4)CC3)ncnc2s1`, 58.3% (active); as for `O=C(Nc1ccccc1F)C1C2C=CC3(O2)C1C(=O)N(c1cccnc1)C3C(=O)NC1CCCCC1` (stereo unspecified), 1.6%. Regarding `CC(=O)NS(=O)(=O)c1ccc2c(c1)Cc1cc(S(=O)(=O)NC(C)=O)ccc1-2`, the inhibition is 0.4%. The value for `COc1cc(NC(=O)c2[nH]cnc2C(N)=O)cc(C(=O)Nc2cccc(C(F)(F)F)c2)c1` was 0%; that for `COc1cc(Br)c(-c2sc(Nc3ccccc3)n[n+]2-c2ccccc2)cc1OC` was 1.6%; that for `Cc1ccc(Nc2c(O)nc[nH]c2=O)cc1C` was -0.6%. Consider `Cc1c(Cl)cccc1NC(=O)NCCCN1CCCC1=O`, for which the inhibition was -0.1%. The value for `COc1ccc(CCNc2cc(N3CCN(C(=O)c4ccccc4OC)CC3)ccc2[N+](=O)[O-])cc1OC` was 55.3% (active); that for `Cc1cc(C(=O)CSc2nc(N)cc(=O)[nH]2)c(C)n1CCc1ccc(Cl)cc1` was -9%. The value for `CS(=O)(=O)c1sc(C(=O)NC(=S)Nc2ccc(OC(F)(F)F)cc2)c2c1C=CCC2` was 53.1% (active); that for `O=C(Nc1ccc(Cl)cc1)c1csc([C@H]2C[C@H](O)[C@@H](CO)O2)n1` was -0.6%. `COc1ccc(C(=O)COC(=O)c2c(C)noc2C)cc1Cl`: the inhibition was -2.4%. As for `CCOC(=O)c1nnn2c3ccccc3c(=O)n(C)c12`, the figure is 1.2%; as for `Cc1nc(NCCN)c(C#N)c2c1COC(C)(C)C2`, -1%; as for `CCCN(C(=O)c1nc2nccc(C)n2n1)c1c(N)n(Cc2ccccc2)c(=O)[nH]c1=O`, -2.3%. As for `Cc1cc(C)cc(OCC(=O)O/N=C(\N)Cc2ccc([N+](=O)[O-])cc2)c1`, the figure is 3.2%. As to `O=C(COC(=O)c1ccc[nH]c1=O)Nc1ccc2c(c1)OC(F)(F)O2`, the inhibition was 3%. The value for `O=C(Nc1ccc(Cl)cc1)Nc1nnc(/C=C/c2ccccc2)s1` was 89.9% (active). The value for `ONC(=Nc1ccc(Cl)cc1)c1ccccc1Cl` was 1%. `COc1ccc(S(=O)(=O)N2CCOCC2)cc1NC(=O)CSc1cc(C)ccc1C`: the inhibition was -0.5%. `CCOC(=O)NC(C(F)(F)F)(C(F)(F)F)P(=O)(c1ccccc1)c1ccccc1`: the inhibition is -3.1%. The value for `CC1CCC(N2CC(=O)N(Cc3ccc4c(c3)OCO4)C(c3ccc(F)cc3)C2=O)CC1` (stereo unspecified) was -0.9%; that for `Cc1ccc(CN(CC(=O)NCC2CCCO2)S(=O)(=O)c2ccc(C)cc2)cc1` (stereo unspecified) was 0.1%. Turning to `CC1CCC(NC(=O)CN(C)S(=O)(=O)c2ccc3c(c2)c(=O)n(C)c(=O)n3C)CC1` (stereo unspecified), the inhibition is -2.1%. As for `Cc1nc(C)c2c(c1C(F)(F)F)-c1ccccc1C2(F)F`, the figure is -0.4%. With `COc1ccc(C2c3[nH]c4ccccc4c3CCN2CCCn2cccn2)cc1C` (stereo unspecified), the inhibition is -1.1%. As for `CSCC[C@H](NC(=O)N1CCn2c1nc1ccccc12)C(=O)NCc1ccc2c(c1)OCO2`, the figure is -2.6%; as for `CC1=C(C(=O)N2CCOCC2)CC(CC(=O)NCCN2CCOCC2)C(=O)N1CCC1=CCCCC1` (stereo unspecified), 5.2%; as for `CCCCn1c(N)c(N(CCC(C)C)C(=O)c2ccc([N+](=O)[O-])o2)c(=O)[nH]c1=O`, -0.3%.

Take `COc1cnc(SCc2ccc(Cl)c(Cl)c2)nc1Cl`: the inhibition is 0.4%. As for `CCN(CC)CCOC(=O)c1ccc(NC(=O)CNC(=O)c2ccccc2)cc1`, the figure is -3.4%.
